Experimental data reported in PubChem BioAssay AID1159580 (chemical genetic matrix, 2015).
Values joined by “and” are separate entries in the source; they are usually repeats but may differ in a detail not shown here. Equal entries are not always repeated. The campaign covered roughly 5,500 compounds. About 2,000 (36%) were called active. Another 18% or so got no clear call; they are omitted. No stated cut-off is given here; in the data, active means normalized growth mostly below about 0.91 (no sharp cut-off); inconclusive means no clear call, values can overlap the other calls; inactive means mostly above about 0.92. The list shows a part of the results.

Experiment: chemical genetic growth profiling, strain panel (AID 1159580);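 further: tested at 20 µM; growth read once vehicle control cultures reached saturation at 30 °C; 1 = growth at the plate median or of vehicle wells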
Conditions: growth OD

Measured: normalized growth

COc1cc2c(cc1OC)-c1cc3ccc(OC)c(OC)c3c[n+]1CC2
inactive: S. cerevisiae deletion strains, locus YJR075W, strain HOC1, stronger effect = lower value 0.985 and 1.03 | S. cerevisiae deletion strains, locus YKL009W, strain mrt4, stronger effect = lower value 0.972 and 0.995 | S. cerevisiae deletion strains, locus YKL068W, stronger effect = lower value 0.996 and 1.01 | S. cerevisiae deletion strains, locus YKL085W, strain MDH1 (second series), stronger effect = lower value 0.995 and 0.999 | S. cerevisiae deletion strains, locus YKL085W, strain MDH1, stronger effect = lower value 0.995 and 0.999 | S. cerevisiae deletion strains, locus YKL160W, strain elf1, stronger effect = lower value 0.982 | S. cerevisiae deletion strains, locus YKL190W, strain CNB1, stronger effect = lower value 0.995 and 1.02 | S. cerevisiae deletion strains, locus YKR001C, strain vps1, stronger effect = lower value 0.971 and 1.02 | S. cerevisiae deletion strains, locus YKR026C, strain gcn3, stronger effect = lower value 0.966 | S. cerevisiae deletion strains, locus YKR091W, strain srl3, stronger effect = lower value 0.984 | S. cerevisiae deletion strains, locus YLL001W, strain dnm1, stronger effect = lower value 0.972 | S. cerevisiae deletion strains, locus YLL026W, stronger effect = lower value 0.983 | S. cerevisiae deletion strains, locus YLL041C, strain sdh2, stronger effect = lower value 0.984 | S. cerevisiae deletion strains, locus YLR027C, strain aat2, stronger effect = lower value 0.978 | S. cerevisiae deletion strains, locus YLR039C, strain RIC1, stronger effect = lower value 1 and 0.981 | S. cerevisiae deletion strains, locus YLR058C, strain SHM2, stronger effect = lower value 0.985 and 1.02 | S. cerevisiae deletion strains, locus YLR102C, strain apc9, stronger effect = lower value 0.986 and 1.02 | S. cerevisiae deletion strains, locus YLR113W, strain HOG1, stronger effect = lower value 1.03 | S. cerevisiae deletion strains, locus YLR221C, strain rsa3, stronger effect = lower value 1.01 | S. cerevisiae deletion strains, locus YLR258W, strain gsy2, stronger effect = lower value 1 | S. cerevisiae deletion strains, locus YLR262C, strain YPT6 (second series), stronger effect = lower value 0.969 | S. cerevisiae deletion strains, locus YLR262C, strain YPT6, stronger effect = lower value 1.02 and 0.979 | S. cerevisiae deletion strains, locus YLR268W, strain sec22, stronger effect = lower value 1.01 and 1.04 | S. cerevisiae deletion strains, locus YLR320W, strain mms22, stronger effect = lower value 0.997 | S. cerevisiae deletion strains, locus YLR330W, strain CHS5, stronger effect = lower value 0.991 and 1.01 | S. cerevisiae deletion strains, locus YLR342W, strain FKS1 (second series), stronger effect = lower value 0.978 and 0.987 | S. cerevisiae deletion strains, locus YLR342W, strain FKS1, stronger effect = lower value 0.995 | S. cerevisiae deletion strains, locus YLR357W, strain rsc2, stronger effect = lower value 0.984 | S. cerevisiae deletion strains, locus YLR370C, strain arc18, stronger effect = lower value 0.975 | S. cerevisiae deletion strains, locus YLR371W, strain rom2, stronger effect = lower value 0.978 and 1.01 | S. cerevisiae deletion strains, locus YLR384C, strain iki3, stronger effect = lower value 0.969 | S. cerevisiae deletion strains, locus YLR418C, strain cdc73, stronger effect = lower value 0.994 and 1 | S. cerevisiae deletion strains, locus YML016C, strain PPZ1, stronger effect = lower value 0.982 and 1.01 | S. cerevisiae deletion strains, locus YML032C, strain rad52, stronger effect = lower value 0.972 and 0.998 | S. cerevisiae deletion strains, locus YML120C, strain ndi1, stronger effect = lower value 0.987 | S. cerevisiae deletion strains, locus YML124C, strain tub3, stronger effect = lower value 0.993 and 1.02 | S. cerevisiae deletion strains, locus YMR058W, strain fet3, stronger effect = lower value 0.978 | S. cerevisiae deletion strains, locus YMR078C, strain ctf18, stronger effect = lower value 0.979 and 1.01 | S. cerevisiae deletion strains, locus YMR125W, strain sto1, stronger effect = lower value 0.958 | S. cerevisiae deletion strains, locus YMR129W, stronger effect = lower value 0.985 | S. cerevisiae deletion strains, locus YMR205C, strain PFK2, stronger effect = lower value 0.955 | S. cerevisiae deletion strains, locus YMR223W, strain ubp8, stronger effect = lower value 0.977 and 1.01 | S. cerevisiae deletion strains, locus YMR231W, strain pep5, stronger effect = lower value 1 | S. cerevisiae deletion strains, locus YMR263W, strain SAP30, stronger effect = lower value 0.998 | S. cerevisiae deletion strains, locus YMR307W, strain GAS1, stronger effect = lower value 0.984 and 1.03 | S. cerevisiae deletion strains, locus YNL067W, strain RPL9B, stronger effect = lower value 0.998 and 1.05 | S. cerevisiae deletion strains, locus YNL071W, strain lat1, stronger effect = lower value 0.994 | S. cerevisiae deletion strains, locus YNL128W, strain TEP1, stronger effect = lower value 0.999 | S. cerevisiae deletion strains, locus YNL153C, strain GIM3, stronger effect = lower value 1.01 | S. cerevisiae deletion strains, locus YNL183C, strain NPR1, stronger effect = lower value 0.978 | S. cerevisiae deletion strains, locus YNL209W, strain ssb2, stronger effect = lower value 0.977 | S. cerevisiae deletion strains, locus YNL233W, strain BNI4, stronger effect = lower value 0.981 and 1.03 | S. cerevisiae deletion strains, locus YNL248C, strain rpa49, stronger effect = lower value 0.982 | S. cerevisiae deletion strains, locus YNL250W, strain rad50, stronger effect = lower value 0.989 and 1.02 | S. cerevisiae deletion strains, locus YNL271C, strain bni1, stronger effect = lower value 0.986 and 1.01 | S. cerevisiae deletion strains, locus YNL298W, strain CLA4, stronger effect = lower value 0.995 and 1.02 | S. cerevisiae deletion strains, locus YNL307C, strain MCK1, stronger effect = lower value 0.986 and 1.02 | S. cerevisiae deletion strains, locus YNL322C, strain KRE1 (second series), stronger effect = lower value 0.97 | S. cerevisiae deletion strains, locus YNL322C, strain KRE1, stronger effect = lower value 0.987 and 1.01 | S. cerevisiae deletion strains, locus YNR049C, strain mso1, stronger effect = lower value 0.98 | S. cerevisiae deletion strains, locus YNR052C, strain pop2, stronger effect = lower value 0.995 and 1.02 | S. cerevisiae deletion strains, locus YOL006C, strain TOP1, stronger effect = lower value 1.01 | S. cerevisiae deletion strains, locus YOL012C, strain htz1 0.984 and 1.9 | S. cerevisiae deletion strains, locus YOL147C, strain pex11, stronger effect = lower value 0.991 and 1.01 | S. cerevisiae deletion strains, locus YOR001W, strain rrp6, stronger effect = lower value 0.968 | S. cerevisiae deletion strains, locus YOR061W, strain CKA2, stronger effect = lower value 0.99 and 1 | S. cerevisiae deletion strains, locus YOR069W, strain VPS5, stronger effect = lower value 0.992 and 1.01 | S. cerevisiae deletion strains, locus YOR070C, strain gyp1, stronger effect = lower value 0.986 | S. cerevisiae deletion strains, locus YOR080W, strain dia2, stronger effect = lower value 0.984 | S. cerevisiae deletion strains, locus YOR083W, strain WHI5, stronger effect = lower value 0.999 | S. cerevisiae deletion strains, locus YOR106W, strain vam3, stronger effect = lower value 0.961 | S. cerevisiae deletion strains, locus YOR136W, strain idh2, stronger effect = lower value 0.989 and 1.02 | S. cerevisiae deletion strains, locus YOR144C, strain elg1, stronger effect = lower value 0.989 and 1.01 | S. cerevisiae deletion strains, locus YOR184W, strain ser1, stronger effect = lower value 0.984 and 1 | S. cerevisiae deletion strains, locus YOR231W, strain MKK1, stronger effect = lower value 1.01 | S. cerevisiae deletion strains, locus YOR265W, strain rbl2, stronger effect = lower value 0.973 | S. cerevisiae deletion strains, locus YOR270C, strain vph1, stronger effect = lower value 0.97 | S. cerevisiae deletion strains, locus YOR290C, strain snf2, stronger effect = lower value 0.98 | S. cerevisiae deletion strains, locus YOR316C, strain cot1, stronger effect = lower value 0.986 and 1.01 | S. cerevisiae deletion strains, locus YPL051W, strain arl3, stronger effect = lower value 0.991 | S. cerevisiae deletion strains, locus YPL055C, strain LGE1, stronger effect = lower value 1.03 and 1.02 | S. cerevisiae deletion strains, locus YPL078C, strain atp4, stronger effect = lower value 0.986 | S. cerevisiae deletion strains, locus YPL106C, strain sse1, stronger effect = lower value 0.971 | S. cerevisiae deletion strains, locus YPL240C, strain hsp82, stronger effect = lower value 0.969 | S. cerevisiae deletion strains, locus YPL241C, strain CIN2, stronger effect = lower value 0.995 and 1 | S. cerevisiae deletion strains, locus YPL256C, strain CLN2, stronger effect = lower value 1.03 | S. cerevisiae deletion strains, locus YPR119W, strain clb2, stronger effect = lower value 0.985 and 1.01 | S. cerevisiae deletion strains, locus YPR141C, strain kar3, stronger effect = lower value 0.981 and 1.02 | S. cerevisiae deletion strains, locus YPR163C, strain tif3, stronger effect = lower value 0.992 and 1.03 | S. cerevisiae deletion strains, locus YPR167C, strain met16, stronger effect = lower value 0.983 and 1.01 | S. cerevisiae deletion strains, strain wtn01, stronger effect = lower value 0.972 and 1.03 | S. cerevisiae strains, strain wild type, stronger effect = lower value 0.987
